The whole screen tested about 13,000 compounds, of which about 3,200 (25%) showed an effect of 50% or more. The list shows a part of the results.
These molecules were tested on P. falciparum stage V gametocytes. Conditions: 48 h, 5 µM; inhibitor.
Design: BacTiter-Glo ATP luminescence viability of purified stage V gametocytes in 384-well plates, per cent inhibition versus DMSO

Row | Compound | % Inhibition
1 | COc1cccc(Nc2nc(C)cc(NCc3ccc(-c4c(C)noc4C)cc3)n2)c1 [TCMDC-133451] | 9.249%
2 | CCCCCC(C)C(C)c1cc(O)c2c(c1)OC(C)(C)CC2=Cc1ccncc1 (centres unmarked) [TCMDC-131746] | -25.77%
3 | CCNc1cc(C(=O)N[C@@H](Cc2ccccc2)[C@H](O)CN[C@H](C)C(C)(C)C)cc(N2CCCCS2(=O)=O)c1 [TCMDC-135194] | 4.242%
4 | COc1ccc(-c2nnc(Sc3ccc(C#N)c([N+](=O)[O-])c3)n2CCC(C)C)cc1 [TCMDC-135601] | 7.84%
5 | O=C(NCc1ccccc1)Nc1cccc(-c2cccc(-c3nc4ccc(C(F)(F)F)cc4[nH]3)c2)c1 [TCMDC-133161] | -23.46%
6 | COc1ccc2ncc(F)c(CCN3CCC(NCc4cc(F)c5c(c4)OCCO5)CC3)c2n1 [TCMDC-135849] | 84.79%
7 | O=c1cc(NCCCNC2CCOc3c(Cl)cc(Cl)cc32)[nH]c2ccccc12 (centres unmarked) [TCMDC-139477] | 33.79%
8 | CC(C)c1ccc(C(NC(=O)C2CCCCC2)c2ccc3cccnc3c2O)cc1 (centres unmarked) [TCMDC-125560] | 15.44%
9 | O=C(Nc1ccc(-c2nc3ccccc3[nH]2)cc1)c1ccc([N+](=O)[O-])s1 [TCMDC-123726] | 9.602%
10 | CN1CCN(CC(=O)Nc2cccc(-c3cccc(-c4nc5ccc(C(F)(F)F)cc5[nH]4)c3)c2)CC1 [TCMDC-136980] | 78.77%
11 | Cc1[nH]c2cc(Cl)ccc2c1C1=CCN(CCCCC2(C)C(=O)Nc3ccccc32)CC1 (stereo not drawn) [TCMDC-140945] | -53%
12 | NS(=O)(=O)c1cncc(-c2ccc3nccc(-c4cn[nH]c4)c3n2)c1 [TCMDC-134293] | 66.05%
13 | CCN(CC)CCCNc1ncc2c(-c3ccc(NC(=O)Nc4cc(C(F)(F)F)ccc4F)c(F)c3)nn(C)c2n1 [TCMDC-141609] | 106.5%
14 | O=C(Nc1cccc(Cl)c1Cl)NC1CCN(Cc2cccc(O)c2)CC1 [TCMDC-136485] | -12.42%
15 | COc1cc(Nc2nc(N)c3cc(OC)c(OC)cc3n2)cc(OC)c1.Cl [TCMDC-131884] | -87.65%
16 | O=C(Nc1ccc(Cn2ncc(N3CCCNCC3)c(Cl)c2=O)cc1)Nc1cc(F)cc(C(F)(F)F)c1 [TCMDC-133317] | -20.94%
17 | CCC[C@@H]([C@@H](CC1CCCCC1)C(=O)N[C@@H](CCCCNS(C)(=O)=O)C(=O)Nc1nccs1)N(O)C=O [TCMDC-138143] | 41.43%
18 | Cc1ccc(S(C)(=O)=O)cc1/C=C/C(=O)O [TCMDC-139220] | 3.947%
19 | COc1ccccc1NC(=O)c1cc(C(=O)c2cc(Cl)ccc2O)cn(-c2ccccc2OC)c1=O [TCMDC-124338] | 29.65%
20 | Cc1cc(C(=O)OCC(N)=O)c(C)n1-c1ccc(F)cc1 [TCMDC-123812] | -34.47%
21 | CCOC(=O)c1ccc2nc(-c3ccc(C(=O)NC4CCN(Cc5ccccc5)CC4)s3)[nH]c2c1 [TCMDC-140575] | -23.22%
22 | CN(C)C(=O)CCCn1c(CNCCCNc2cc(=O)c3ccccc3[nH]2)cc2c(Cl)cc(Cl)cc21 [TCMDC-140466] | -27.37%
23 | Cn1c(NC2=NC3(c4ccccn4)N=C(Nc4nc5ccccc5n4C)NC3(c3ccccn3)N2)nc2ccccc21 (centres unmarked) [TCMDC-139096] | 50.49%
24 | Cc1oc(-c2ccccc2)nc1CCOc1ccc(C[C@H](Nc2ccccc2C(=O)c2ccccc2)C(=O)NCc2ccccn2)cc1 [TCMDC-138315] | -1.633%
25 | COc1ccc(NC(=O)[C@H](Cc2ccccc2)Nc2cc(C)nc(NCCN3CCCC3)n2)cc1 [TCMDC-134924] | 85.56%
26 | COc1cc(CNC(=S)NN=C(C)c2ccccn2)cc(OC)c1OC [TCMDC-137900] | 55.54%

Reference: paper PMC4552634, “A New Set of Chemical Starting Points with Plasmodium falciparum Transmission-Blocking Potential for Antimalarial Drug Discovery” (PLoS ONE, 2015)
